Where a name gives a salt, the structure may show the parent alone. Out of some 1,500 compounds screened, about 30 (2%) showed activity.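 The calls were made as follows: active = robust z-score below -2; a few such results were not called.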 What follows is part of a selection rich in actives, with near analogues and random picks from the rest.

This experiment relates to optoTopBP1 Flp-In 293 T-REx (HEK293) cells. As to the kind of experiment: light-induced TopBP1 condensate (nuclear foci) count, plate-normalised robust z-score vs non-control wells; higher = more TopBP1 condensates (negative = condensation inhibitor), active = hit call of the paper. To be noted: 10 µM; incubation time 2 h.
In the case of `NC(=O)c1cc[n+](CC2=C(C(=O)[O-])N3C(=O)[C@@H](NC(=O)[C@@H](c4ccccc4)S(=O)(=O)O)[C@H]3SC2)cc1` [Cefsulodin sodium salt], the “light-induced TopBP1 condensate (z-score)” value is 0.128 (inactive).

For `CO[C@@]12[C@H](COC(N)=O)C3=C(C(=O)C(C)=C(N)C3=O)N1C[C@@H]1N[C@@H]12` [Mitomycin C], the “light-induced TopBP1 condensate (z-score)” value was -0.867 (inactive).

As to `O=c1[nH]cnc2c1ncn2[C@@H]1O[C@H](CO)[C@@H](O)[C@H]1O` [Inosine], the “light-induced TopBP1 condensate (z-score)” value was -0.394 (inactive).

As to `Cc1cccn2c(=O)c(-c3nnn[nH]3)cnc12` [Pemirolast potassium], the “light-induced TopBP1 condensate (z-score)” value was 0.448 (inactive).

As to `CC(NN)c1ccccc1` (configuration not stated) [Mebanazine], the “light-induced TopBP1 condensate (z-score)” value is 0.298 (inactive).

On to `COc1c(O)cc2c(c1O)[C@@H]1O[C@H](CO)[C@@H](O)[C@H](O)[C@H]1OC2=O` [Bergenin], for which the “light-induced TopBP1 condensate (z-score)” value is -0.755 (inactive).

On to `CN[C@@H]1[C@H](O)[C@H](NC)[C@H]2O[C@@]3(O)C(=O)C[C@@H](C)O[C@H]3O[C@@H]2[C@H]1O` [Spectinomycin dihydrochloride], for which the “light-induced TopBP1 condensate (z-score)” value is 0.546 (inactive).

Turning to `CC(=O)O[C@@]12CO[C@@H]1C[C@H](O)[C@@]1(C)C(=O)[C@H](O)C3=C(C)[C@@H](OC(=O)[C@H](O)[C@@H](NC(=O)OC(C)(C)C)c4ccccc4)C[C@@](O)([C@@H](OC(=O)c4ccccc4)[C@H]21)C3(C)C` [Docetaxel], the “light-induced TopBP1 condensate (z-score)” value is -1.72 (inactive).

Regarding `COc1c(O[C@@H]2O[C@H](CO)[C@@H](O)[C@H](O)[C@H]2O)cc2c(c1OC)-c1ccc(SC)c(=O)cc1[C@@H](NC(C)=O)CC2` [Thiocolchicoside], the “light-induced TopBP1 condensate (z-score)” value is -0.423 (inactive).

In the case of `C=C(NC(=O)C(=C)NC(=O)c1csc(C2=N[C@@H]3c4csc(n4)[C@H]4NC(=O)c5csc(n5)[C@H]([C@](C)(O)[C@@H](C)O)NC(=O)[C@H]5CSC(=N5)/C(=C/C)NC(=O)[C@H]([C@@H](C)O)NC(=O)c5csc(n5)[C@]3(CC2)NC(=O)[C@H](C)NC(=O)C(=C)NC(=O)[C@H](C)NC(=O)[C@H]([C@@H](C)CC)N[C@@H]2C=Cc3c([C@H](C)O)cc(nc3[C@H]2O)C(=O)O[C@@H]4C)n1)C(N)=O` [Thiostrepton], the “light-induced TopBP1 condensate (z-score)” value is -3.34 (active).

With `O=C(NCCCN1CCOCC1)c1ccc(Cl)cc1` [Eprobemide], the “light-induced TopBP1 condensate (z-score)” value is 0.149 (inactive).

On to `CN(C)[C@@H]1C(O)=C(C(=O)NCNCCCC[C@H](N)C(=O)O)C(=O)[C@@]2(O)C(O)=C3C(=O)c4c(O)cccc4[C@@](C)(O)[C@H]3C[C@@H]12` [Lymecycline], for which the “light-induced TopBP1 condensate (z-score)” value is 0.0668 (inactive).

For `CCCCc1ccc2[nH]c(NC(=O)OC)nc2c1` [Parbendazole], the “light-induced TopBP1 condensate (z-score)” value was -0.867 (inactive).

Consider `CC[C@@H]([C@H](C)O)n1ncn(-c2ccc(N3CCN(c4ccc(OC[C@@H]5CO[C@@](Cn6cncn6)(c6ccc(F)cc6F)C5)cc4)CC3)cc2)c1=O` [Posaconazole], for which the “light-induced TopBP1 condensate (z-score)” value was -2.52 (active).

In the case of `NC(=O)c1ncn([C@@H]2O[C@H](CO)[C@@H](O)[C@H]2O)c1O` [Mizoribine], the “light-induced TopBP1 condensate (z-score)” value was -0.419 (inactive).

As for `Cn1ccnc1S` [Methimazole], the “light-induced TopBP1 condensate (z-score)” value is -0.456 (inactive).

In the case of `CC[N+](C)(CC)CCC[n+]1c(-c2ccccc2)c2cc(N)ccc2c2ccc(N)cc21` [Propidium iodide], the “light-induced TopBP1 condensate (z-score)” value is -3.58 (active).

Regarding `Cn1cc([S+](C)[O-])c(=O)c2ccc(F)cc21` (stereo not drawn) [Flosequinan], the “light-induced TopBP1 condensate (z-score)” value is 0.501 (inactive).

Consider `Nc1ccn([C@H]2CC[C@@H](CO)O2)c(=O)n1` [Zalcitabine], for which the “light-induced TopBP1 condensate (z-score)” value was 0.161 (inactive).

Regarding `CCOC(=O)[C@H](CCc1ccccc1)N[C@@H](C)C(=O)N(CC(=O)O)C1Cc2ccccc2C1` [Delapril Hydrochloride], the “light-induced TopBP1 condensate (z-score)” value was 0.988 (inactive).

Regarding `Nc1ccn([C@@H]2O[C@H](CO)[C@@H](O)C2(F)F)c(=O)n1` [Gemcitabine], the “light-induced TopBP1 condensate (z-score)” value was -2.33 (active).

With `OCC(CO)N[C@H]1C[C@](O)(CO)[C@@H](O)[C@H](O)[C@H]1O` [Voglibose], the “light-induced TopBP1 condensate (z-score)” value is 1.28 (inactive).

In the case of `CN(C)[C@@H]1C(O)=C(C(N)=O)C(=O)[C@@]2(O)C(O)=C3C(=O)c4c(O)cccc4[C@@](C)(O)[C@H]3C[C@@H]12` [Tetracycline hydrochloride], the “light-induced TopBP1 condensate (z-score)” value was 0.0489 (inactive).

Regarding `Nc1ccn([C@@H]2O[C@H](CO)[C@@H](O)[C@@H]2O)c(=O)n1` [Cytarabine], the “light-induced TopBP1 condensate (z-score)” value was -1.9 (inactive).

For `CC1(C)S[C@@H]2[C@H](NC(=O)C(c3ccccc3)S(=O)(=O)O)C(=O)N2[C@H]1C(=O)O` (some centres not stated) [Sulbenicillin sodium salt], the “light-induced TopBP1 condensate (z-score)” value is 0.523 (inactive).

For `CCC(C)n1ncn(-c2ccc(N3CCN(c4ccc(OCC5COC(Cn6cncn6)(c6ccc(Cl)cc6Cl)O5)cc4)CC3)cc2)c1=O` (configuration not stated) [Itraconazole], the “light-induced TopBP1 condensate (z-score)” value is -0.757 (inactive).

As to `CCN(CC)C(=O)Nc1ccc(OCC(O)CNC(C)(C)C)c(C(C)=O)c1` (configuration not stated) [Celiprolol hydrochloride], the “light-induced TopBP1 condensate (z-score)” value is -0.488 (inactive).

On to `C#Cc1cccc(Nc2ncnc3cc(OCCOC)c(OCCOC)cc23)c1` [Erlotinib], for which the “light-induced TopBP1 condensate (z-score)” value was 1.27 (inactive).

For the molecule `CC[N+]1(CC)CCC(=C(c2ccccc2)c2ccccc2)C1C` (configuration not stated) [Prifinium Bromide], the “light-induced TopBP1 condensate (z-score)” value is 1.11 (inactive).

Regarding `Cn1c(=O)c2c(ncn2CCO)n(C)c1=O` [Etofylline], the “light-induced TopBP1 condensate (z-score)” value was 0.502 (inactive).

As to `COC(=O)Nc1nc2cc(C(=O)c3ccc(F)cc3)ccc2[nH]1` [Flubendazol], the “light-induced TopBP1 condensate (z-score)” value is -2.01 (active).

Consider `C[C@@H]1C[C@H]2[C@@H]3C[C@H](F)C4=CC(=O)C=C[C@]4(C)[C@@]3(F)[C@@H](O)C[C@]2(C)[C@@]1(O)C(=O)COC(=O)C(C)(C)C` [Flumethasone pivalate], for which the “light-induced TopBP1 condensate (z-score)” value is -0.352 (inactive).

As for `COC(=O)Nc1nc2cc(C(=O)c3ccccc3)ccc2[nH]1` [Mebendazole], the “light-induced TopBP1 condensate (z-score)” value is -1.07 (inactive).

`NCCCC(O)(P(=O)(O)O)P(=O)(O)O` [Alendronate sodium]: the “light-induced TopBP1 condensate (z-score)” value is -0.706 (inactive).

Turning to `CC(C(=O)O)c1cccc(Oc2ccccc2)c1` (stereo not drawn) [Fenoprofen calcium salt dihydrate], the “light-induced TopBP1 condensate (z-score)” value was 0.527 (inactive).

With `CCCOc1ccc2[nH]c(NC(=O)OC)nc2c1` [Oxibendazol], the “light-induced TopBP1 condensate (z-score)” value was -3.01 (active).

`O=C(CCCCC(=O)Nc1c(I)cc(I)c(C(=O)O)c1I)Nc1c(I)cc(I)c(C(=O)O)c1I` [Iodipamide]: the “light-induced TopBP1 condensate (z-score)” value was -0.465 (inactive).

On to `CC(=O)Nc1c(I)c(NC(C)=O)c(I)c(C(=O)O)c1I` [Diatrizoic acid dihydrate], for which the “light-induced TopBP1 condensate (z-score)” value is -0.965 (inactive).

For the molecule `CCN(CC)CCCC(C)Nc1c2ccc(Cl)cc2nc2ccc(OC)cc12` (configuration not stated) [Quinacrine dihydrochloride hydrate], the “light-induced TopBP1 condensate (z-score)” value was -3.15 (active).

In the case of `COc1cc(N)cn[n+]1-c1ccccc1` [Amezinium metilsulfate], the “light-induced TopBP1 condensate (z-score)” value is 0.428 (inactive).

With `CN(C)CC/C=C1/c2ccccc2COc2ccc(CC(=O)O)cc21` [Olopatadine hydrochloride], the “light-induced TopBP1 condensate (z-score)” value is 0.52 (inactive).

As for `CC(=O)OC(C)OC(=O)C(C)c1ccc(-c2ccccc2)c(F)c1` (stereo not drawn) [Flurbiprofen axetil], the “light-induced TopBP1 condensate (z-score)” value is -0.559 (inactive).

On to `COc1ccccc1Oc1c(NS(=O)(=O)c2ccc(C(C)(C)C)cc2)nc(-c2ncccn2)nc1OCCO` [Bosentan], for which the “light-induced TopBP1 condensate (z-score)” value is 0.343 (inactive).

`CCN1CCN(Cc2ccc(Nc3ncc(F)c(-c4cc(F)c5nc(C)n(C(C)C)c5c4)n3)nc2)CC1` [Abemaciclib]: the “light-induced TopBP1 condensate (z-score)” value was -0.486 (inactive).

Consider `CO/N=C(\C(=O)N[C@@H]1C(=O)N2C(C(=O)OC(C)OC(C)=O)=C(COC(N)=O)CS[C@H]12)c1ccco1` (some centres not stated) [Cefuroxime axetil], for which the “light-induced TopBP1 condensate (z-score)” value is -0.531 (inactive).

Regarding `CN(C)CCN(Cc1ccc(Cl)cc1)c1ccccn1` [Chloropyramine hydrochloride], the “light-induced TopBP1 condensate (z-score)” value is -0.941 (inactive).

With `CC(=O)OCC(=O)[C@@]12N=C(C)O[C@@H]1C[C@H]1[C@@H]3CCC4=CC(=O)C=C[C@]4(C)[C@H]3[C@@H](O)C[C@@]12C` [Deflazacort], the “light-induced TopBP1 condensate (z-score)” value is -0.182 (inactive).

As for `CC(C)=CCOc1ccc(/C=C/C(=O)c2ccc(OCC=C(C)C)cc2OCC(=O)O)cc1` [Sofalcone], the “light-induced TopBP1 condensate (z-score)” value was 0.373 (inactive).

Regarding `COc1cccc2c1C(=O)c1c(O)c3c(c(O)c1C2=O)C[C@@](O)(C(=O)CO)C[C@@H]3O[C@H]1C[C@H](N)[C@@H](O)[C@H](C)O1` [Epirubicin hydrochloride], the “light-induced TopBP1 condensate (z-score)” value is -3.05 (active).

`OCCN1CCN(CC/C=C2/c3ccccc3Sc3ccc(Cl)cc32)CC1` [Zuclopenthixol dihydrochloride]: the “light-induced TopBP1 condensate (z-score)” value is -0.966 (inactive).

For `Clc1ccc(C(Cn2ccnc2)OCc2c(Cl)cccc2Cl)c(Cl)c1` (configuration not stated) [Isoconazole], the “light-induced TopBP1 condensate (z-score)” value is 0.803 (inactive).

In the case of `CCOc1ccc2nc3cc(N)ccc3c(N)c2c1` [Ethacridine lactate], the “light-induced TopBP1 condensate (z-score)” value is 0.0605 (inactive).

With `CN1CCC(=C2c3ccccc3Sc3ccccc32)CC1` [Pimethixene maleate], the “light-induced TopBP1 condensate (z-score)” value is -1.21 (inactive).

For the molecule `CC[C@H]1OC(=O)C[C@@H](O)[C@H](C)[C@@H](O[C@@H]2O[C@H](C)[C@@H](O[C@H]3C[C@@](C)(O)[C@@H](O)[C@H](C)O3)[C@H](N(C)C)[C@H]2O)[C@@H](CC=O)C[C@@H](C)C(=O)/C=C/C(C)=C/[C@@H]1CO[C@@H]1O[C@H](C)[C@@H](O)[C@@H](OC)[C@H]1OC` [Tylosin], the “light-induced TopBP1 condensate (z-score)” value is 0.755 (inactive).

As for `CC(=O)CC(c1ccccc1)c1c(O)c2ccccc2oc1=O` (stereo not drawn) [Warfarin], the “light-induced TopBP1 condensate (z-score)” value was 0.476 (inactive).

`CCN(CC)C(=S)SSC(=S)N(CC)CC` [Disulfiram]: the “light-induced TopBP1 condensate (z-score)” value is -4.41 (active).

In the case of `C=C1c2c(Cl)ccc(O)c2C(=O)C2=C(O)[C@]3(O)C(=O)C(C(N)=O)=C(O)[C@@H](N(C)C)[C@@H]3[C@@H](O)[C@H]12.O=C(O)c1cc(S(=O)(=O)O)ccc1O` [Meclocycline sulfosalicylate], the “light-induced TopBP1 condensate (z-score)” value was 0.506 (inactive).

Consider `CC(C)(CO)[C@@H](O)C(=O)NCCC(=O)NCCSSCCNC(=O)CCNC(=O)[C@H](O)C(C)(C)CO` [Pantethine], for which the “light-induced TopBP1 condensate (z-score)” value was 0.505 (inactive).

Regarding `CCOC(=O)C1=C(COCCN)NC(C)=C(C(=O)OC)C1c1ccccc1Cl` (configuration not stated) [Amlodipine], the “light-induced TopBP1 condensate (z-score)” value is -1.57 (inactive).

For the molecule `O=C(NCCO[N+](=O)[O-])c1cccnc1` [Nicorandil], the “light-induced TopBP1 condensate (z-score)” value is 0.468 (inactive).

As for `C[C@@H](O)[C@H]1C(=O)N2C(C(=O)O)=C(S[C@@H]3CN[C@H](CNS(N)(=O)=O)C3)[C@H](C)[C@H]12` [Doripenem monohydrate], the “light-induced TopBP1 condensate (z-score)” value was 1.08 (inactive).

As for `CN1CCCCC1CCN1c2ccccc2Sc2ccc([S+](C)[O-])cc21` (configuration not stated) [Mesoridazine besylate], the “light-induced TopBP1 condensate (z-score)” value was 0.412 (inactive).

Source of the values: the supplement of paper PMC12582362.
